Measurements published in PubChem BioAssay (NCI).
About 83,000 compounds went through this panel and 20% of them were active in at least one assay; those are over-represented in the sample as a whole.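 Step 1: grow cells in 96-well plates. Step 2: add test compound at a single concentration. Step 3: incubate 48 h. Step 4: record percent growth.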 The source made the active and inactive calls. Rule for the calls: active = growth percent below 10; inactive = the rest.

These compounds were tested on A498 renal (assay: NCI-60 one-dose screen, 48 h (100 = growth as untreated, 0 = no growth, -100 = all killed)). Settings: 10 µM.

SMILES	growth
COc1cc2cc(C(=O)N3C[C@@H](CCl)c4c3cc(OC(=O)N3CCN(C)[C@@H]5CSSC[C@H]53)c3ccccc43)[nH]c2c(OC)c1OC	-37% (active)
CC1=C(CCC=O)C2=C(C)C3(CC3)[C@@](C)(O)C(=O)C2=C1	-56.8% (active)
COC(=O)C[C@](O)(CCC(C)C)C(=O)O[C@@H]1C(OC)=C[C@]23CCCN2CCc2cc4c(cc2[C@H]13)OCO4	-46.5% (active)
O=C(/C=C/c1ccc(Cl)cc1)c1nc2ccccc2n1Cc1ccc(F)cc1	125% (inactive)
CC[C@]12C=CCN3CC[C@@]4(c5ccc(OC)cc5N(C)[C@H]4[C@@](O)(C(=O)OC)[C@@H]1OC(=O)CCC[P+](C1CCCCC1)(C1CCCCC1)C1CCCCC1)[C@@H]32	21.8% (inactive)
CC1=C2C(=C[C@@](C)(COP(=O)(Oc3ccccc3)Oc3ccccc3)[C@@H]2O)C(=O)[C@@](C)(O)C12CC2	-39.4% (active)
CC(=O)Oc1ccccc1C(=O)NC([Se])=NC1CCCCC1	16.3% (inactive)
CCOP(=O)(CC(F)(F)C(F)(F)F)OCC	126% (inactive)
CC(C)C[C@H](NC(=O)CNC(=O)C[C@H]1O[C@@H]2OC3(C)CC[C@H]4[C@H](C)CC[C@@H]([C@H]1C)[C@@]24OO3)B(O)O	43.1% (inactive)
C[C@H]1[C@@H](Oc2ccc(-c3cn(-c4ccnc5cc(Cl)ccc45)nn3)cc2)O[C@@H]2OC3(C)CC[C@H]4[C@H](C)CC[C@@H]1[C@@]24OO3	95% (inactive)
C[C@H]1[C@H](OC(=O)CCC(=O)N(CCCc2cn(-c3ccc([N+](=O)[O-])cc3)nn2)CCNc2ccnc3cc(Cl)ccc23)O[C@@H]2OC3(C)CC[C@H]4[C@H](C)CC[C@@H]1[C@@]24OO3	116% (inactive)
